Screens as filed in PubChem BioAssay.
SARS PLpro yeast = SARS-CoV PLP inhibition in yeast | S. cerevisiae expressing SARS-CoV PLpro, growth rescue | Potency, µM (series often up to 32.9 µM), inactives show at the top dose activity, positive = growth rescue, hits mostly activators | AID 485353 | hit rate 0.19% among 330,000; further: potency means the concentration at half of the fitted maximal effect; 0% is about no effect; nearly all actives have a fitted effect of over 55% in size
Tb PYK inh = inhibitors of Trypanosoma brucei pyruvate kinase; Q57TT1; Potency, µM (top dose mostly 76.8 µM), for the others: at the top dose activity, negative = inhibition, usual class: inhibitors; TbPYK enzyme, Kinase-Glo Plus ATP luminescence, 45 min; hit rate 0.12% among 410,000; active means well fitted curve in the direction sought with a large enough effect; inconclusive means small, poorly fitted or top-dose-only effect, or another doubt; inactive means no such curve, though single readings can be large; an effect the other way counts as inactive or inconclusive; further: potency means the concentration at half of the fitted maximal effect; on the % scale 0 is the no-effect control and ±100 the full control effect; nearly all actives have a fitted effect of over 50% in size
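T. brucei PYK with substrate was exposed to pin-transferred compounds across a concentration series, then started with 130 uM ADP (final). After 45 min at room temperature, Kinase-Glo Plus luminescence was read, normalized and curve-fitted.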
Shiga toxin inh = Shiga toxin inhibition; AID 2315; inhibition, % at 38.7 µM; hit rate 9.2% among 290,000; Vero cells, Shiga toxin protein synthesis inhibition reporter; in the data active means inhibition mostly above about 28%, no sharp cut-off; inactive means mostly below about 43%; further: 0% is about no effect
Cycloheximide cs = counter-screen hit for Shiga toxin inhibitors, cycloheximide. cell reporter, cycloheximide protein synthesis inhibition counterscreen. max response, %. hit rate 12% among 300,000. AID 2314; in the data active means max response mostly above about 13%, no sharp cut-off; inactive means mostly below about 14%; further: read at 38.3 µM for the half of the compounds with a filed dose; 0% is about no effect
LmPK inhibitor = blocks Leishmania mexicana pyruvate kinase activity; purified LmPK, Kinase-Glo ATP luminescence, 1 h; Potency, µM (titrated, usually from 57.5 µM), for the others: at the top dose activity change, negative = inhibition, actives largely listed as inhibitors; hit rate 0.37% among 290,000; active means well fitted curve in the direction sought with a large enough effect; inconclusive means small, poorly fitted or top-dose-only effect, or another doubt; inactive means no such curve, though single readings can be large; an effect the other way counts as inactive or inconclusive; further: potency means the concentration at half of the fitted maximal effect; on the % scale 0 is the no-effect control and ±100 the full control effect
Target sequence (Q27686 whole entry, looked up): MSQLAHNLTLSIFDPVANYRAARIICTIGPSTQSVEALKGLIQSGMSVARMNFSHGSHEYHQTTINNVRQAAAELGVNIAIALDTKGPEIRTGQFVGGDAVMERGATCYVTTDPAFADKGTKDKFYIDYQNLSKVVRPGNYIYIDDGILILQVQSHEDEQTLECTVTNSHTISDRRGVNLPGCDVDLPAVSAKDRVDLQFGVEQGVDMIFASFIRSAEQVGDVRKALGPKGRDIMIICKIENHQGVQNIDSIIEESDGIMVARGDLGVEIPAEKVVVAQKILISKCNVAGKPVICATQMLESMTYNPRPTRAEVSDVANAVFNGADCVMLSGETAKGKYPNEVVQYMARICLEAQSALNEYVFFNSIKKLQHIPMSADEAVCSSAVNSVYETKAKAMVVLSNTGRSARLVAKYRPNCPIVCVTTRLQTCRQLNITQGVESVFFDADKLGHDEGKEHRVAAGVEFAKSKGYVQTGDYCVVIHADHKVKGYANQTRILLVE
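Purified LmPK (0.1 nM) with 0.5 mM PEP and 0.1 mM ADP in imidazole buffer pH 7.2 with MgCl2/KCl, 1 h at room temperature. ATP formed was read by luciferase luminescence and normalized to no-enzyme and uninhibited controls.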
NS1 function inh = blocks influenza NS1 protein function | Potency, µM (series often up to 46.1 µM), for the others: at the highest dose activity, positive = more growth | hit rate 0.4% among 270,000; further: potency means the concentration at half of the fitted maximal effect; actives are rising curves; nearly all actives have a fitted effect of over 50% in size
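Read-out: OD600 growth recovery of NS1-expressing budding yeast. Cells grown overnight at 30C in -URA glucose medium, washed, resuspended and diluted 1:100 in 2% galactose assay medium, pH 6.0. Same strain lacking NS1 served as positive control.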
* hit, by the source's call. Shown is part of a subset that was picked to be rich in hits. Unless noted, the call rests on the fitted dose curve.

For CCOC(=O)c1cnc2ccc(OC)cc2c1Nc1cccc(C(C)=O)c1 the results were Tb PYK inh 2.0%.
For CCCn1nc(NC(=O)c2cccs2)c2cc3cc(OC)ccc3nc21 the results were SARS PLpro yeast -5.1%, Tb PYK inh -0.3%, Shiga toxin inh 29.4*, Cycloheximide cs 18.2*, LmPK inhibitor 4.0% and NS1 function inh -76.6%.
Screening COc1ccc(-c2n[nH]c(=S)n2/N=C/C=C\c2ccccc2OC)cc1 returned SARS PLpro yeast -14.7%, Tb PYK inh -52.0%, Shiga toxin inh -9.9, Cycloheximide cs -3.0, LmPK inhibitor -1.4% and NS1 function inh 17.8%.
For CCC(=O)N1CCCc2cc(S(=O)(=O)N3CCC(C(=O)NCc4ccc(F)cc4)CC3)ccc21 the results were Tb PYK inh 4.0%.
For CCOC(=O)C1CCCN(C(=O)CCC(=O)Nc2ccc3nc(N4CCOCC4)cc(C)c3c2)C1 (centres undefined) the results were SARS PLpro yeast -6.4%, Tb PYK inh -5.1%, Shiga toxin inh 21.1, Cycloheximide cs 24.5*, LmPK inhibitor 0.3% and NS1 function inh -46.0%.
CC(=O)Nc1cncc(-c2ccccc2N(C)C)n1 was read as Tb PYK inh -6.2%.
`CN(Cc1c(F)cccc1Cl)C(=O)c1cc2ccccc2o1` gave SARS PLpro yeast -0.8%, Tb PYK inh 2.0%, Shiga toxin inh 35.0, Cycloheximide cs 36.8* and LmPK inhibitor 0.7%.
`O=C(Nc1ccccc1)C1=C[C@H](c2csc3ccccc23)C[C@H](OCCCCO)O1` gave SARS PLpro yeast -3.2%, Tb PYK inh 0.3%, Shiga toxin inh 5.5, Cycloheximide cs 12.0*, LmPK inhibitor 3.7% and NS1 function inh 4.2%.
`COc1ccc(C(=O)O)c(O)c1` gave Tb PYK inh 3.1%.
COCC(=O)N(C)c1nnc(-c2cnc(C)cn2)s1 was read as SARS PLpro yeast -2.4%, Tb PYK inh 0.9%, Shiga toxin inh 60.9, Cycloheximide cs 23.6*, LmPK inhibitor 0.9% and NS1 function inh 0.7%.
CCc1ccc(NC(=O)C2CCC(CNC(=O)[C@@H]3Cc4ccccc4CN3)CC2)cc1 (some centres undefined) was read as SARS PLpro yeast -7.0%, Tb PYK inh 4.7%, Shiga toxin inh -1.0, Cycloheximide cs 27.2*, LmPK inhibitor -1.7% and NS1 function inh 8.9%.
Screening O=C(Cc1ccc(S(=O)(=O)N2CCOCC2)s1)N(Cc1ccccc1)c1ccccc1 returned SARS PLpro yeast -0.5% and Tb PYK inh 0.7%.
Cc1cc2n(n1)C(c1c[nH]c3ccccc13)Nc1ccccc1-2 (centres undefined) was read as SARS PLpro yeast -35.6%, Tb PYK inh -4.7%, Shiga toxin inh 40.8*, Cycloheximide cs 29.3*, LmPK inhibitor 2.6% and NS1 function inh -71.7%.
For Oc1cccc(/C=N/Nc2cccc3cccnc23)c1 the results were SARS PLpro yeast 2.3%, Tb PYK inh -3.9%, Shiga toxin inh 123.3*, Cycloheximide cs 44.3*, LmPK inhibitor inconclusive and NS1 function inh 1.2%.
For O=C(C[n+]1cc(-c2ccc(F)cc2)n2c1CCC2)N1c2ccccc2Sc2ccccc21 the results were SARS PLpro yeast -24.5%, Tb PYK inh -10.1%, Shiga toxin inh 53.6*, Cycloheximide cs 44.1*, LmPK inhibitor -4.1% and NS1 function inh 6.6%.
`CC(=O)NN1C(=O)/C(=C\c2ccc(O)cc2)SC1=S` gave SARS PLpro yeast -1.1%, Tb PYK inh 1.4%, Shiga toxin inh -4.7, Cycloheximide cs 0.6, LmPK inhibitor -11.6% and NS1 function inh 5.8%.
Screening c1cn2cc(-c3ccc4c(c3)OCO4)nc2s1 returned SARS PLpro yeast -26.9%, Shiga toxin inh 94.9*, Cycloheximide cs 45.9*, LmPK inhibitor inconclusive and NS1 function inh -137.5%.
COc1ccc2c(c1OC)C(=O)N(c1ccccn1)C2 was read as SARS PLpro yeast -8.8%, Tb PYK inh -12.6%, Shiga toxin inh 139.0*, Cycloheximide cs 51.7*, LmPK inhibitor -23.2% and NS1 function inh -33.8%.
Cc1ccc(-c2nc(S(=O)(=O)c3ccc(F)cc3)c(SCC(=O)NCC3CCCO3)o2)cc1 (centres undefined) was read as SARS PLpro yeast -33.6%, Tb PYK inh -2.6%, Shiga toxin inh -10.2, Cycloheximide cs -0.1, LmPK inhibitor 1.7% and NS1 function inh 8.7%.
`O=C(Nc1ccc(-c2ccc3nncn3n2)cc1)C1CCCC1` gave SARS PLpro yeast -2.3%, Tb PYK inh -1.2%, Shiga toxin inh 86.7*, Cycloheximide cs 22.2* and LmPK inhibitor -0.7%.
Screening CN1C(C(=O)Nc2ccc(OC(F)(F)F)cc2)=CC(c2ccco2)=NS1(=O)=O returned SARS PLpro yeast -7.4%, Tb PYK inh 0.8%, Shiga toxin inh 29.3, Cycloheximide cs 10.9, LmPK inhibitor 9.1% and NS1 function inh 5.8%.
For CCCCCCNC(=O)N[C@@H](Cc1ccc(O)cc1)C(=O)NCCC[C@H]1CN2C(=NC[C@H]2C)N1CC1CCC1 the results were SARS PLpro yeast 0.3%, Tb PYK inh -3.5%, Shiga toxin inh 39.6*, Cycloheximide cs 10.8, LmPK inhibitor 0.6% and NS1 function inh 4.7%.
For CCc1cccc(CC)c1NC(=O)CCS(=O)(=O)c1ccc2c(c1)CCN2C(C)=O the results were Tb PYK inh -5.2%.
`Cc1nc2ccc(NC(=O)N(C(C)C)C(C)C)cc2s1` gave SARS PLpro yeast 3.8%, Tb PYK inh -7.6%, Shiga toxin inh 53.2*, Cycloheximide cs 34.8*, LmPK inhibitor -1.3% and NS1 function inh -9.8%.
`CCC(=O)N1CCN(c2nc(CC)nc3sc4c(c23)CCCC4)CC1` gave SARS PLpro yeast -9.4%, Tb PYK inh -1.7%, Shiga toxin inh -13.9, Cycloheximide cs -2.6, LmPK inhibitor 3.5% and NS1 function inh -4.5%.
CC1Oc2ccccc2OC1C(=O)Nc1nccs1 (centres undefined) was read as SARS PLpro yeast 1.4%, Tb PYK inh 1.4%, Shiga toxin inh 25.4, Cycloheximide cs 18.3*, LmPK inhibitor -0.8% and NS1 function inh -8.1%.
Screening CCCC(=O)NC(c1ccccc1)c1ccc2cccnc2c1O (centres undefined) returned SARS PLpro yeast inconclusive, Tb PYK inh -4.4%, Cycloheximide cs 9.7, LmPK inhibitor 7.1% and NS1 function inh -114.2%.
O=C(O)c1ccc(/C=C(\c2nc3ccccc3[nH]2)c2nc3ccccc3s2)cc1 was read as SARS PLpro yeast 0.2%, Tb PYK inh 3.2%, Shiga toxin inh 39.8*, Cycloheximide cs 29.7*, LmPK inhibitor 0.1% and NS1 function inh 2.6%.
For Cc1[nH]n(-c2cccc(Cl)c2)c(=O)c1C=NCc1ccco1 the results were SARS PLpro yeast -1.0%, Tb PYK inh -4.8%, Shiga toxin inh 107.0*, Cycloheximide cs 42.8*, LmPK inhibitor -7.4% and NS1 function inh -6.3%.
For COc1cc(OC)cc(C(=O)Nc2cc(C)on2)c1 the results were SARS PLpro yeast -14.0%, Tb PYK inh 0.1%, Shiga toxin inh 15.2, Cycloheximide cs -2.6, LmPK inhibitor -10.6% and NS1 function inh 5.4%.
For COc1ccccc1-c1noc2c1C(=O)N(Cc1cn(C3CCCC3)nn1)CC2 the results were Tb PYK inh -2.0%.
